# From PubChem
# An excerpt weighted towards active compounds, which were near 4.6% of everything screened.
# HSF-1 act – increases HSF-1 driven luciferase reporter signal; activation, % at 9 µM; 300,000 tested, 1.7% active; NIH3T3-HGL HSF-1 luciferase reporter, MG132, 8 h; 100% = twice DMSO control signal; AID 504408;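 active = mean replicate activation of at least 50% with a set share of replicates each reaching 50%; inconclusive = only one of those two conditions met; inactive = mean below 50% and too few replicates reaching it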;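 note: 0% = median of the neutral control wells and 100% = twice that signal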
# HSF1 inh – HSF1 inhibition. AID 2098. 300,000 tested, 0.77% active. activity change, negative = inhibition, % at 7.5 µM (by protocol). NIH3T3-HGL HSE-luciferase, MG132-induced, luminescence 8 h; stronger effect = lower value;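 active = more than half of replicate wells show activity change below -50%, luminescence cut by over half; inconclusive = some wells, but at most half, below -50%; inactive = no replicate well below -50%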;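 note: luciferase reports HSF-1 transcriptional activity via heat shock element; 0% = median of DMSO wells and -100% = zero luminescence signal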
# AHR act – human AHR activation; P35869; AHR-responsive luciferase reporter cells, luminescence; activation, % at 5 µM; 320,000 tested, 2.5% active; in the data active = activation above about 47%;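 note: 0% = vehicle wells and 100% = reference agonist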
# Target sequence (P35869 whole entry, looked up): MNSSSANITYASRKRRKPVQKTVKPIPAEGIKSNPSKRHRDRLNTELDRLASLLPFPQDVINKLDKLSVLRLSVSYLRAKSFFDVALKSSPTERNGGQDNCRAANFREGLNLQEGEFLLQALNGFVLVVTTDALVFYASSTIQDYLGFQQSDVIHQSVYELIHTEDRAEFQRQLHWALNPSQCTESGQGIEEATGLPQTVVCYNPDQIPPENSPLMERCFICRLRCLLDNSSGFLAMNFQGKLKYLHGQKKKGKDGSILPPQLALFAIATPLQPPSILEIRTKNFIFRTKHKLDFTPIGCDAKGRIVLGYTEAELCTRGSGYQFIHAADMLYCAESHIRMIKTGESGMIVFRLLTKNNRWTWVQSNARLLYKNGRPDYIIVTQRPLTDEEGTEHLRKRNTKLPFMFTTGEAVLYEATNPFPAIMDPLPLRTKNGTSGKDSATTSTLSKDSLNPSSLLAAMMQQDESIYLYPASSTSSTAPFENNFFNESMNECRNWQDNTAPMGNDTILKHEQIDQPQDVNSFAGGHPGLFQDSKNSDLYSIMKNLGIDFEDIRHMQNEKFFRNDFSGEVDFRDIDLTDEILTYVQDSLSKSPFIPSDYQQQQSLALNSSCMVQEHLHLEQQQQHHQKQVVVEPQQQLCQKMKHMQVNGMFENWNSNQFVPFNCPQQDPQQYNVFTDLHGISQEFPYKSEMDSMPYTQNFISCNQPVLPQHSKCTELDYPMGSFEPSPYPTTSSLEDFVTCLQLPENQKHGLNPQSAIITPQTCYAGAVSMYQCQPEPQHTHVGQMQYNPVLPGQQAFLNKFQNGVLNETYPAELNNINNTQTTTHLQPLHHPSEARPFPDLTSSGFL
# GAA850 FXN act – activators of GAA850 frataxin (FXN) promoter. activation, % at 6 µM. AID 540364. HEK293 lucGAA850 FXN promoter luciferase reporter, 24 h; percent of 10 µM SAHA response. 360,000 tested, 0.56% active;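 active = activation above the average of all compounds screened plus 3 SD, cutoff fixed separately per campaign, cut at about 7.5% in these data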;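 note: 0% = DMSO wells and 100% = 10 µM SAHA wells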
# Starred values were filed as active, the others as inactive; ? = inconclusive; . = no result shown.
SMILES,HSF-1 act,HSF1 inh,AHR act,GAA850 FXN act
O=C(C=Cc1cccc(O)c1)c1ccccc1O,.,.,.,3
Cc1ccc2nc(SCC(=O)N3CCOCC3)[nH]c2c1,18,10,24,1
COc1cc(C(=O)NCCSc2ccc(Cl)cc2)cc(OC)c1OC,7,18,4,1
Cc1cc(NC(=O)COC(=O)C2CCN(S(=O)(=O)c3ccc(Cl)cc3)CC2)no1,2,3,1,0
Cc1nn(-c2ccc(Cl)cc2)c(=O)c2ccccc12,-4,5,54*,7
CCc1ccccc1NC(=O)Nc1ccc(F)cc1,-2,-1,9,0
CC1(C)Cc2c(C#N)c(SCCC#N)nc(N3CCOCC3)c2CO1,-68,-61*,.,1
Cc1ccc(C(=O)Nn2cnc3scc(-c4cccs4)c3c2=O)c(O)c1,35,24,60*,-1
CCc1cc2c(SCC(=O)O)ncnc2s1,-9,-9,0,0
CC(C)n1c(O)c(/C=C2\C=NN=C2c2ccccc2)sc1=S,1,1,64*,-1
CCn1cc(Cl)c(C(=O)Nc2ccccc2C(N)=O)n1,29,8,54*,2
CC(=O)Oc1ccc(C(=O)Nc2ccc(C3(C#N)CCCC3)cc2)cc1,-29,-8,60*,3
O=C(O)c1ccc(NC(=O)c2cccc(C(=O)Nc3ccc(C(=O)O)cc3)c2)cc1,14,5,12,1
Cc1ccc(CNc2ccc3c(c2)ncn3C(C)C)cc1,10,11,21,7
COc1ccc(-c2cc(=O)oc3cc(OCC(=O)Nc4ccccn4)ccc23)cc1,5,3,2,2
COc1ccc(OCc2cc(C(=O)N3CCCC(CO)C3)no2)c2ccccc12 (centres undefined),49,38,50*,5
CC(=O)CCSc1nnc(-c2cccc(S(=O)(=O)N3CCOCC3)c2)o1,-10,0,0,-3
CC1CC(C)CN(c2ncc3c(n2)CC(c2ccccc2)CC3=O)C1 (centres undefined),-5,4,1,-1
CCn1c(COc2ccccc2)nnc1SCC(=O)C(C)(C)C,-5,-3,3,2
COC(=O)c1ccccc1SC(CC(=O)c1ccccc1)c1ccc(F)cc1 (centres undefined),8,8,-9,2
CC(C)Cc1c(O)nc(SCCN2CCOCC2)[nH]c1=O,10,4,1,-2
COc1cccc(-c2cc(C(=O)N/N=C/c3ccco3)c3ccccc3n2)c1,35,26,44,2
COc1ccccc1NC(C)C(=O)N/N=C/c1ccccc1OCc1cccc(Br)c1 (centres undefined),11,-4,52*,1
CN(Cc1nc(-c2ccccc2)no1)C(=O)c1ccc2c(c1)OCO2,-62,-59*,6,2
Cc1cccc(N2C(=O)N3[C@H](c4ccc(Cl)cc4)[C@@H]4C(=O)N(C5CCCCC5)C(=O)[C@@H]4[C@]3(Cc3ccc(Cl)cc3)C2=O)c1,-6,7,2,10*
SMILES,HSF-1 act,HSF1 inh,AHR act,GAA850 FXN act
O=C1NC2(C=Cc3c(ccc4ccccc34)O2)Oc2ccccc21 (centres undefined),-16,5,-2,8.6*
COc1cc(S(=O)(=O)N2CCCCC2)c(OC)cc1Br,1,8,-1,2
CCCCCCC(C)n1cc(C(C)=O)c(=O)n(C)c1=O (centres undefined),25,4,-2,3
Clc1ccc(-c2nc3n(n2)Cc2ccccc2-3)cc1,46,26,74*,2
CCCC1C(C(=O)OCC)=C(C)NC(C)=C1C(=O)OCC,11,4,57*,-2
CCOCCCn1c(SCc2nc3ccccc3s2)nc2ccccc2c1=O,-4,-8,31,-2
COc1cc(/C=N/O)ccc1OCc1ccc(C(=O)O)cc1,-81,-77*,-15,1
Cn1c(SCc2ccc(Br)cc2)nnc1-c1ccccn1,14,18,-3,3
COCCCC1CCN(C(=O)c2cc(COc3cc(C)ccc3C)on2)CC1,54*,25,10,3
COc1ccc(NC(=O)c2cc(-c3ccncc3)nc3ccccc23)c(OC)c1,.,.,56*,0
Clc1c(CSc2nc3ccccc3o2)nc2sccn12,103*,78,16,5
COc1cc(Nc2cc(C)nc3ncnn23)cc(OC)c1OC,-5,-8,-1,-2
C[C@H]1CN([C@@H](C)CO)S(=O)(=O)c2ccc(Br)cc2O[C@H]1CN(C)C(=O)NC1CCCCC1,.,.,.,-4
COc1cc(C(=O)NCCc2ccc(F)cc2)ccc1OCC(=O)N1CCOCC1,54*,26,-2,0
Cc1oc2ccc(NS(=O)(=O)c3ccc(C(C)(C)C)cc3)cc2c1C(=O)Nc1ccccc1,61*,18,4,3
O=C(NCCc1ccccc1)c1noc2c1CCc1ccccc1-2,52*,24,-4,-1
O=C(O)CC(Cc1ccc(Br)cc1)C(=O)O (centres undefined),-81,-76*,0,-2
CCOc1ccc2[nH]cc(S(=O)(=O)c3ccc(C)cc3)c(=O)c2c1,0,4,5,1
COc1ccc(CCNC(=O)C2CCCN(S(=O)(=O)c3ccc(F)cc3)C2)cc1OC (centres undefined),-67,-57*,2,1
COCCNC(=O)c1ccccc1NC(=O)c1ccccc1N(C)S(C)(=O)=O,9,1,-1,-4
NNC(=O)c1oc2nc(-c3cccs3)cc(-c3ccco3)c2c1N,-7,-1,48*,-1
Cc1ccc(NC2=C/C(=N/S(=O)(=O)c3cccs3)c3ccccc3C2=O)cc1,-94,-94*,-2,-16
CC1=Nn2c(nnc2-c2cccs2)SC1,6,2,4,-2
COc1ccc(C(=O)NNC(=O)CSc2nnc(C)n2CC2CCCO2)cc1 (centres undefined),22,6,0,3
CCNC(=O)C1CCCN(C(=O)c2ccccc2F)CC1 (centres undefined),.,.,.,0
SMILES,HSF-1 act,HSF1 inh,AHR act,GAA850 FXN act
O=C(NCc1ccccc1)c1c(Cl)nc(Cl)c(Cl)c1Cl,65*,35,-2,0
O=C(NCCc1nnc2ccc(NCCCN3CCOCC3)nn12)c1ccccc1F,2,-4,1,-1
COc1cc(NS(=O)(=O)c2cc(C)ccc2OC)c(OC)cc1Cl,67*,20,20,-1
COC(=O)c1ccc(CSc2nc3ccccc3[nH]2)o1,11,9,3,3
O=C(Nc1ccc(F)cc1)c1ccccc1F,14,5,29,6
O=C(Nc1nc2ccccc2[nH]1)C1CCC1,5,9,14,5
Cc1ccc(O)c(NC(=O)CSc2n[nH]c(-c3ccccc3)n2)c1,109*,120,8,2
Cc1nc(Cl)sc1C(=O)Nc1cccc(C(F)(F)F)c1,.,.,.,0
Cc1cc(N2CCOCC2)n2ncc(-c3ccc(Cl)cc3)c2n1,.,.,34,-5
